High-throughput results as filed in PubChem BioAssay.
TDP1 inh = blocks human tyrosyl-DNA phosphodiesterase 1; Q9NUW8; recombinant TDP1, AlphaScreen DNA substrate cleavage; Potency, µM (titrated, usually from 130 µM), for the others: top-dose activity change, negative = inhibition, hits mostly inhibitors; 350,000 tested, 0.28% active; AID 485290; further: nearly all actives have a fitted effect of over 40% in size
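Signal: AlphaScreen proximity between streptavidin donor and anti-FITC acceptor beads on intact substrate. Reaction: Tdp1 1 nM, substrate 15 nM final, 5 min RT after 15 min compound preincubation.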
APEX1 inh = blocks human APE1 abasic DNA cleavage; P27695; recombinant APE1, TAMRA/BHQ-2 abasic DNA cleavage fluorescence; Potency, µM (highest dose often 65.8 µM), for the others: at the highest dose activity change, negative = inhibition, most hits filed as inhibitors; 350,000 tested, 0.35% active;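 further: plate controls were vehicle for no effect and reference inhibitor for full effect; nearly all actives have a fitted effect of over 55% in size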
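APE1 at 0.75 nM preincubated 15 min at room temperature with compound. Reaction then started with 50 nM double-stranded THF-abasic substrate labelled with TAMRA/BHQ-2, and 525/598 nm fluorescence read kinetically. Activity taken as third-minus-first read difference, normalized to DMSO and NSC13755 controls.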
L3MBTL1 block = L3MBTL1 (human) inhibition; Q9Y468; AlphaScreen L3MBTL1–H3K9me1 peptide binding; Potency, µM (titrated, usually from 57.1 µM), without a hit: top-dose activity, negative = inhibition, actives largely listed as inhibitors; 230,000 tested, 0.66% active; further: nearly all actives have a fitted effect of over 60% in size
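Displacement of a biotinylated histone H3(1-15) peptide monomethylated at Lys9 (75 nM) from L3MBTL1 (50 nM) was measured by AlphaScreen after a 30 min room-temperature compound incubation; cefsulodin titration served as intraplate control.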
BLM helicase inh = Bloom syndrome helicase (human) inhibition | 350,000 tested, 0.2% active | Potency, µM (titrated, usually from 56.1 µM), without a hit: top-dose activity change, negative = inhibition, actives largely listed as inhibitors | AID 2528 | recombinant BLM DNA unwinding, fluorescence dequenching;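 further: plate controls were vehicle for no effect and no enzyme for full effect; nearly all actives have a fitted effect of over 35% in size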
KDM4E inh = JMJD2E (human) inhibition; JMJD2E catalytic domain, FDH-coupled NADH fluorescence (FDH is formaldehyde dehydrogenase); B2RXH2; Potency, µM (series often up to 57.1 µM), without a hit: at the highest dose activity change, negative = inhibition, usual class: inhibitors; 230,000 tested, 1.6% active; active means well fitted inhibition curve with a large enough effect, not every such curve was filed as active; inconclusive means small, poorly fitted or top-dose-only effect, or another doubt; inactive means no such curve, though single readings can be large or run the other way;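 further: 0% = wells with enzyme and -100% = buffer wells without enzyme; nearly all actives have a fitted effect of over 50% in size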
RECQ1 inh-1 = RECQ1 (human) helicase inhibition. 240,000 tested, 0.54% active. RECQ1 DNA unwinding, red fluorescence kinetic read. Potency, µM (series often up to 57.3 µM), for the others: at the highest dose activity, negative = inhibition, hits mostly inhibitors. AID 2549. P46063;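 further: plate controls were vehicle for no effect and no enzyme for full effect; nearly all actives have a fitted effect of over 30% in size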
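RECQ1T1 50 nM; forked duplex (20 bp + 30-nt ss tails) 200 nM, ATP 2 mM final; pH 8.0, 2 mM MgCl2, 2.5 ug/ml poly(dI-dC); 15 min compound preincubation; discontinuous kinetic read over 2 h at RT.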
RECQ1 inh conf = confirmation of human RECQ1 helicase inhibitors; shares compounds with RECQ1 inh-1; 610 tested, 28% active; Potency, µM (highest dose often 229 µM), for inactives: at the top dose activity change, negative = inhibition, actives largely listed as inhibitors; RECQ1 helicase DNA unwinding, fluorescence; AID 2708; further: nearly all actives have a fitted effect of over 45% in size
RECQ1 ADP FP = ADP displacement flagged in RECQ1 inhibitor counter-screen | shares compounds with RECQ1 inh-1 | ADP fluorescence polarization displacement counterscreen | Potency, µM (doses to about 228 µM), without a hit: at the top dose activity change, negative = inhibition, actives largely listed as inhibitors | 530 tested, 27% active; further: nearly all actives have a fitted effect of over 45% in size
RECQ1 inh-2 = blocks human RECQ1 DNA unwinding; shares compounds with RECQ1 inh-1; recombinant RECQ1 DNA unwinding, red fluorescence; Potency, µM (series often up to 119 µM), for the others: at the highest dose activity, negative = inhibition, hits mostly inhibitors; AID 504841; 1,100 tested, 15% active; further: nearly all actives have a fitted effect of over 50% in size
* = called active by the depositor; i = inactive; ? = inconclusive; nt = no result given; [ ] = dose if it differs, or a comment. The sample as a whole holds a higher share of hits than the screen did. Unless noted, the call rests on the fitted dose curve; in most records, active means well fitted curve in the direction sought with a large enough effect; inconclusive means small, poorly fitted or top-dose-only effect, or another doubt; inactive means no such curve, though single readings can be large; an effect the other way counts as inactive or inconclusive. Unless noted, on the % scale 0 is the no-effect control and ±100 the full control effect; potency means the concentration at half of the fitted maximal effect.

SMILES | TDP1 inh | APEX1 inh | L3MBTL1 block | BLM helicase inh | KDM4E inh | RECQ1 inh-1 | RECQ1 inh-2 | others
Cn1nnc(NC(=O)c2ccc(C(C)(C)C)cc2)n1 | 6% | 12% | 4% | 0% | 0% | 20µM* | -7%
Cc1ccc(OCC(=O)NNC(=O)CCc2ccccc2)cc1 | 1% | -6% | -2% | -3% | -4% | -6% | nt
Cc1ccc(Cl)cc1N(C)C(=O)c1cc2ccc3cccnc3c2[nH]1 | 4% | nt | nt | 1% | nt | nt | nt
COc1ccc(C(CC(=O)N2CCCC2)c2c(OC)cc(OC)c3c(-c4ccccc4)cc(=O)oc23)cc1 (centres undefined) | 7.9µM* | 10µM* | nt | ? | ? | 13µM* | 20µM*
Nc1nc(Nc2cccc(Cl)c2)nc(NCc2ccco2)c1[N+](=O)[O-] | 10% | -1% | -29% | ? | -7% | ? | 79µM*
CC1(C)CC2CC(C)(CN2S(=O)(=O)c2ccc(C(=O)Nc3cc(S(=O)(=O)N4CCOCC4)ccc3Cl)cc2)C1 (centres undefined) | -3% | ? | 4% | -7% | -4% | -9% | nt | RECQ1 inh conf=0%;RECQ1 ADP FP=8%
CC(N=C1CC(C)(C)CC(=O)/C1=C(/O)CCCN1C(=O)c2ccccc2C1=O)C(=O)O (centres undefined) | 3% | -5% | nt | 1% | 0% | -1% | nt | RECQ1 inh conf=11%;RECQ1 ADP FP=?
O=C1N/C(=N/NC(=O)c2cccc3ccccc23)S/C1=C\c1ccccc1OCc1ccccc1 | 10% | 10% | 1% | -26% | 6% | ? | ?
CCn1c(CSc2nnc(-c3ccncc3)n2CCOC)nc2cc(C(=O)O)ccc21 | 2% | -8% | 6% | -10% | -4% | 22µM* | -178% | RECQ1 inh conf=56µM*;RECQ1 ADP FP=4.5µM*
CC(C)c1ccc(NC(=O)CSc2nc(=O)n(Cc3ccccn3)c3c2CCC3)cc1 | -3% | nt | nt | 1% | nt | nt | nt
CC(C)c1ccc(N2C(=O)CC(Sc3nc4ccccc4o3)C2=O)cc1 (centres undefined) | 2% | 4% | -6% | -10% | -1% | -3% | nt
COc1ccc(C2Nc3ccccc3C(=O)N2c2cccc3ccccc23)cc1COc1c(C)cccc1C (centres undefined) | 0% | nt | nt | nt | nt | nt | nt
O=C(CNC(=O)c1ccc(Cl)cc1)OC(C(=O)Nc1cc(C(F)(F)F)ccc1Cl)c1ccccc1 (centres undefined) | -1% | nt | nt | nt | nt | nt | nt
Fc1c(F)c(F)c(/C=N/NC(=S)Nc2cccnc2)c(F)c1F | 8% | -1% | -15% | -16% | 1% | i | nt
O=C(O)CC(SCC(=O)Nc1ccc(S(=O)(=O)N2CCCC2)cc1)C(=O)O (centres undefined) | 0% | -7% | 7% | 1% | -10% | i | nt | RECQ1 inh conf=2%;RECQ1 ADP FP=-9%
Cc1ccc(NC(=O)c2cc(S(=O)(=O)NCCc3ccccc3)ccc2F)cc1Cl | -4% | -5% | 7% | -10% | 0% | ? | -19%
O=C(O)c1ccc(CSc2nnc(-c3cccc([S+](=O)([O-])N4CCCC4)c3)n2-c2ccccc2)cc1 | nt | 5% | nt | nt | nt | nt | nt
Cc1nn(-c2ccc(Cl)cc2)c2nc(-c3cccnc3)cc(C(F)(F)F)c12 | 7% | nt | nt | 2% | nt | nt | nt
COC(=O)CSc1nnc(CNc2ccc(Cl)cc2)n1Cc1ccccc1 | 2% | 10% | 0% | -2% | 2% | 0% | nt
O=C(c1ccccc1O)N(Cc1cccs1)Cc1cccs1 | -4% | nt | nt | nt | nt | nt | nt
CC(=O)Nc1ccc(Nc2nc(Nc3ccc(Cl)cc3)nc(N3CCOCC3)n2)cc1 | 1% | nt | nt | nt | nt | nt | nt | RECQ1 inh conf=-6%[69.1 µM]
O=C(Cn1cnc2sc(-c3ccccc3)cc2c1=O)NCc1ccccc1 | 6% | 18% | nt | -12% | -13% | i | nt
CC(C)C[C@H](NC(=O)c1nc[nH]c1C(=O)NCCCCCNC(=O)OC(C)(C)C)C(=O)OCc1ccccc1 | 10% | ? | -9% | -16% | -3% | ? | -20%
COc1ncnc2c1NC1=C(S2)C(=NCCC(=O)O)CC(C)(C)C1 | -5% | ? | -19% | ? | 3% | ? | 79µM*
CN(C)/C=C1/Sc2ccccc2C1=O | 7% | -3% | -2% | 0% | ? | i | nt
SMILES | TDP1 inh | APEX1 inh | L3MBTL1 block | BLM helicase inh | KDM4E inh | RECQ1 inh-1 | RECQ1 inh-2 | others
O=S1(=O)N=C(Oc2ccccc2C(F)(F)F)c2ccccc21 | 3% | nt | nt | nt | nt | nt | nt
COCCSc1nnc(NC(=O)Cc2cccs2)s1 | 3% | 2% | 25% | -11% | 6% | -8% | nt
Cc1ccc(NCc2nnc(SCC(=O)O)n2Cc2ccccc2)cc1Cl | 0% | -3% | -5% | 0% | 2% | 22% | nt | RECQ1 inh conf=8%;RECQ1 ADP FP=3%
CCOc1c(Br)cc(CNc2ccc(N3CCN(C(C)=O)CC3)cc2)cc1OC | 7% | 2% | nt | -4% | -22% | -5% | nt
COc1ccc(C)cc1NC(=O)C1CCN(S(=O)(=O)c2ccc3[nH]c4c(c3c2)CCCCC4)CC1 | 5% | nt | nt | -9% | nt | nt | nt
Cc1ccc(NS(=O)(=O)c2ccc3c(c2)CCC(C)(C)O3)cc1C | 0% | nt | nt | nt | nt | nt | nt
COC(=O)CCC(=O)OC1(C)C(=O)C2=COC(c3ccc(OC)cc3)=CC2=C(Br)C1=O (centres undefined) | -6% | ? | nt | 0% | 4% | ? | 56µM*
NS(=O)(=O)c1ccc(CCNC(=O)CNCCc2ccc(C(F)(F)F)cc2)cc1 | nt | 1% | nt | 0% | nt | nt | nt
COc1ccc(NC(=O)CSc2nc3ccsc3c(=O)n2CCCCCC(=O)O)cc1 | 1% | -1% | nt | 3% | -1% | -1% | nt | RECQ1 inh conf=?;RECQ1 ADP FP=13%
